Reference: PubChem BioAssay
For part of these data: Results with a measured potency or affinity are listed apart. Activity calls are given as the source filed them.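 The calls were made as follows, unless noted: active = primary screen active and over 50% activation in each of two duplicate runs; inactive = the rest.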

Key:
[1] = test system: TRPC4 beta (transient receptor potential cation channel C4), mouse; experiment: activators of mouse TRPC4 channel, confirmation, cell-based, Fluo4 calcium, HEK293 TRPC4beta/mu-opioid, duplicates, 10 µM (AID 2426;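 active = fluorescence ratio normalized to control raised more than 50% in primary screen plus both repeat runs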); conditions: Fluo4 calcium fluorescence, at 10 µM; stronger effect = higher value
[2] = test system: transient receptor potential cation channel C4 beta (TRPC4), mouse; experiment: activators of mouse TRPC4 channel, confirmation, cell-based, second round, Fluo4, HEK293 TRPC4beta/mu-opioid, 1 µM (AID 2461); conditions: Fluo4 calcium fluorescence, at 1 µM; stronger effect = higher value
[3] = test system: TRPC4 (transient receptor potential cation channel C4 beta), mouse; experiment: positive allosteric modulators of mouse TRPC4, confirmation, cell-based, second round, Fluo-4, HEK293 TRPC4beta/mu-opioid, 1 µM (AID 2554;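 active = primary screen hit whose fluorescence ratio, in both repeats, exceeds the weak agonist control mean by 3 SD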); conditions: DAMGO EC20, Fluo-4 calcium flux, at 1 µM; stronger effect = higher value
[4] = test system: TRPC4 beta (transient receptor potential cation channel C4), mouse; experiment: positive allosteric modulators of mouse TRPC4, confirmation, cell-based, Fluo-4, HEK293 TRPC4beta/mu-opioid (AID 2555;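 active = primary screen hit whose calcium fluorescence ratio, in both repeats, exceeds the weak agonist control mean by 3 SD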); conditions: DAMGO EC20, Fluo-4 calcium flux, at 10 µM; stronger effect = higher value
[5] = target: Short transient receptor potential channel 4 (Mus musculus) (UniProt Q9QUQ5); experiment: inhibitors of mouse TRPC4 channel, confirmation, cell-based, Fluo4, HEK293 TRPC4beta/mu-opioid (AID 2636;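 active = calcium signal cut by more than 3 SD below the full-agonist control yet still positive, in both repeats and the earlier primary screen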); conditions: DAMGO, Fluo4 calcium flux, at 10 µM; stronger effect = higher value
[6] = target: Short transient receptor potential channel 4 (Mus musculus) (UniProt Q9QUQ5); experiment: inhibitors of mouse TRPC4 channel, confirmation, cell-based, second round, Fluo4, HEK293 TRPC4beta/mu-opioid, 1 µM (AID 2637;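 active = calcium signal ratio cut to more than 3 SD under the fully stimulated control mean yet still positive, in both repeats and the primary screen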;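 as to inhibition: percent of integrated ratio relative to wells lacking test compound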); conditions: Fluo4 calcium flux, DAMGO, at 1 µM; stronger effect = higher value
[7] = target: Short transient receptor potential channel 4 (Mus musculus) (UniProt Q9QUQ5); experiment: mouse TRPC4 channel activators, dose response, cell-based, HEK293 TRPC4/mu-opioid, Fluo-4 calcium (AID 434937;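 active = primary screen activator hit with a dose response curve and TRPC4 channel activation at any tested dose; inactive = no activation, no dose response, or not a primary hit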)
[8] = target: Short transient receptor potential channel 4 (Mus musculus) (UniProt Q9QUQ5); experiment: TRPC4 positive allosteric modulators, dose response, cell-based, HEK293 TRPC4/mu-opioid, Fluo-4 calcium, EC20 DAMGO (AID 434941;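 active = earlier screen potentiator hit that boosts the TRPC4 ion channel at some dose, with a dose response; inactive = no potentiation, no dose response, or not a prior hit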;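 also: calcium entry triggered by an EC20 dose of DAMGO at the co-expressed mu-opioid receptor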)
[9] = target: Short transient receptor potential channel 6 (Mus musculus) (UniProt Q61143); experiment: inhibition of mouse TRPC6 channel, confirmation, selectivity assay for TRPC4 inhibitor project, cell-based, HEK293, membrane potential dye, duplicate (AID 434948;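 active = active in primary screen and both duplicates, each dropping signal beyond three positive-control SD with fluorescence still positive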); conditions: HEK293 TRPC6, membrane potential dye fluorescence, at 10 µM, stimulated with maximal-effect acetylcholine; stronger effect = higher value
[10] = target: Short transient receptor potential channel 6 (Mus musculus) (UniProt Q61143); experiment: activation of mouse TRPC6 channel, confirmation, selectivity assay for TRPC4 activator project, cell-based, HEK293, membrane potential dye, duplicate (AID 434950;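 active = membrane potential signal rise above negative control mean plus 3 SD in both duplicates, also active in the earlier TRPC4 screen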); conditions: HEK293 TRPC6, membrane potential fluorescence, at 10 µM; stronger effect = higher value
[11] = target: Short transient receptor potential channel 6 (Mus musculus) (UniProt Q61143); experiment: TRPC6 potentiation by TRPC4 potentiator hits, confirmation, selectivity assay for TRPC4 potentiator project, HEK293 cells, membrane potential dye, duplicate (AID 434952;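 active = compound raising the membrane signal above positive-control mean plus 3 SD in both repeats, and a primary screen hit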); conditions: HEK293 TRPC6, membrane potential dye fluorescence, at 10 µM, maximal acetylcholine added after compound; stronger effect = higher value
[12] = target: Short transient receptor potential channel 4 (Mus musculus) (UniProt Q9QUQ5); experiment: calcium flux activators in TRPC4/5HT1a cells, counter-screen for TRPC4 activator project, cell-based, second counter screen, HEK293 TRPC4/5HT1a, Fluo-4 (AID 434977;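 active = calcium signal rise above buffer-control mean plus 5 SD in both duplicates, and also a hit in the primary screen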); conditions: Fluo-4 calcium flux, at 10 µM; stronger effect = higher value
[13] = calcium flux inhibitors in TRPC4/5HT1a cells, confirmation, counter-screen for TRPC4 inhibitor project, cell-based, second counter screen, HEK293 TRPC4/5HT1a, Fluo-4 (AID 434978;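 active = primary screen active whose calcium signal fell more than 3 SD beyond the full-serotonin control mean in both duplicate plates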); conditions: Fluo-4 calcium flux, at 10 µM, serotonin added to trigger calcium flux; stronger effect = higher value
[14] = test system: TRPC4 (mouse), co-expressed with 5HT1a in HEK293; experiment: calcium flux potentiators in TRPC4/5HT1a cells, confirmation, counter-screen for TRPC4 potentiator project, cell-based, second counter screen, HEK293 TRPC4/5HT1a, Fluo-4 (AID 434979;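 active = signal rise over 3 SD above mean of control wells given weak agonist, in both repeats and first screen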); conditions: Fluo-4 calcium flux, at 10 µM, serotonin added at its EC20 dose; stronger effect = higher value
[15] = calcium flux activation in mu-opioid HEK293 cells, confirmation, counter-screen for TRPC4 activator project, cell-based, HEK293 mu-opioid receptor line (AID 449723;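 active = hit in primary screen, with calcium signal over 5 SD above buffer well mean in both duplicates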;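 also: counter screen cells carry the mu-opioid receptor alone and lack TRPC4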); conditions: Fluo-4 calcium fluorescence, at 10 µM; stronger effect = higher value
[16] = calcium flux enhancement in mu-opioid HEK293 cells, confirmation, counter-screen for TRPC4 allosteric potentiator project, cell-based, HEK293 mu-opioid receptor line (AID 449724;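 active = calcium signal rise more than 3 SD above the low-dose agonist control mean, in both duplicate plates and the primary screen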); conditions: Fluo-4 calcium flux, at 10 µM, compound added before EC20 DAMGO stimulus; stronger effect = higher value

Measured: inhibition

Short transient receptor potential channel 6 (Mus musculus), sequence (Q61143 whole entry, looked up): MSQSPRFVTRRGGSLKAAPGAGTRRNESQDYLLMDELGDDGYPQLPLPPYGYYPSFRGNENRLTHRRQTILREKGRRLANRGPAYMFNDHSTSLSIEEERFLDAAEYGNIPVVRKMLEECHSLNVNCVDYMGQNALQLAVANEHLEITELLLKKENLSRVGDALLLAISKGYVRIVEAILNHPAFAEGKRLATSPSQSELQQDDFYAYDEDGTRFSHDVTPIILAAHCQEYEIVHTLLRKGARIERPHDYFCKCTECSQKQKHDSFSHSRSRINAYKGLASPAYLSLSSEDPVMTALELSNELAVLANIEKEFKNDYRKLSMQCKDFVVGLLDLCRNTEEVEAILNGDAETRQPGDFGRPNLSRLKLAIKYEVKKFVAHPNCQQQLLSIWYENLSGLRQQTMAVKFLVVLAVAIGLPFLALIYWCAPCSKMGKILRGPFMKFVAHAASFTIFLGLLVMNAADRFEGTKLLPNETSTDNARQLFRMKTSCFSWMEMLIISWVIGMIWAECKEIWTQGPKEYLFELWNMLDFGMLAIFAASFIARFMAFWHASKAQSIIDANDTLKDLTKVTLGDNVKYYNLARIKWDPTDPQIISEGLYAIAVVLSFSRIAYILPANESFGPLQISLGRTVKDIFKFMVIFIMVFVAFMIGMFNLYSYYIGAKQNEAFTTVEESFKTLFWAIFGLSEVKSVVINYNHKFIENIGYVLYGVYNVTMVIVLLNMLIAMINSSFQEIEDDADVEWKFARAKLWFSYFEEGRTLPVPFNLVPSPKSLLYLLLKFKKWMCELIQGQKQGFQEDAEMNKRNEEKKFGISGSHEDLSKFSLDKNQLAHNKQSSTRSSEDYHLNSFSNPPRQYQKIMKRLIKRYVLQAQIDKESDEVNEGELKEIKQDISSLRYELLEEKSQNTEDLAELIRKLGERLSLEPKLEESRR
Short transient receptor potential channel 4 (Mus musculus), sequence (Q9QUQ5 whole entry, looked up): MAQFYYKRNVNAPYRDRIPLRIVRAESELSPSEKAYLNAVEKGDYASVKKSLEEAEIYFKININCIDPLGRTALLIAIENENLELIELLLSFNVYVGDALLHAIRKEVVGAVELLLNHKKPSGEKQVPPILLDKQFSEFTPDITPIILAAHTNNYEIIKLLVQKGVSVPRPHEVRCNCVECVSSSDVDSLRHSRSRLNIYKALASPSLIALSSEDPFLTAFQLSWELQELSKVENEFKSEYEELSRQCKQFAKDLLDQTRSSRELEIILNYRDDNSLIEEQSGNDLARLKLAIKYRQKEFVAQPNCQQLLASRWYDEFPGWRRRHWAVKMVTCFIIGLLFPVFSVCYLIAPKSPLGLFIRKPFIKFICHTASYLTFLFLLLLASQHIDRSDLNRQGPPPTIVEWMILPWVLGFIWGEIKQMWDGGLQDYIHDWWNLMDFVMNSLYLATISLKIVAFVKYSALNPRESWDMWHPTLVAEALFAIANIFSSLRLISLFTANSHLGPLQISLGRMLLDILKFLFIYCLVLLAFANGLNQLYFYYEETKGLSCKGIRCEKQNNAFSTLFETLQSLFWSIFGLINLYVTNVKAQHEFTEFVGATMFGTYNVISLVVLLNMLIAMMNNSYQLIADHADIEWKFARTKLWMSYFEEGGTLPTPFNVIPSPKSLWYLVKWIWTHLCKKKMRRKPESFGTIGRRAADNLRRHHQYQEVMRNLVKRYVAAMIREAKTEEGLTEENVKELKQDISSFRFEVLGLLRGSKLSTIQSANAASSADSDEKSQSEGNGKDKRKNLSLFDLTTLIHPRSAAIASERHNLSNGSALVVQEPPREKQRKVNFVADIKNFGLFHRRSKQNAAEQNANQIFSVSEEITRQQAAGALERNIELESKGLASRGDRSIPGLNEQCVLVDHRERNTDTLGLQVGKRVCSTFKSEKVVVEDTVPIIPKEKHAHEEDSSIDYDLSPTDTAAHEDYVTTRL

CSc1nc(N2CCOCC2)c2c3c(sc2n1)CCCC3
active: [5] 75% | [13] 37.5%
inactive: all other assays above

Cc1ccccc1N(C(=O)c1snc(C(N)=O)c1N)C(C(=O)NC1CCCC1)c1ccco1 (stereo not given)
active: [5] 78% | [13] 37%
inactive: all other assays above

COc1cc(/C=C2\SC(N3CCC(C)CC3)=NC2=O)ccc1O
active: [5] 91% | [6] 48% | [13] 31.2%
inactive: all other assays above

CC(C)Sc1nc2sc3c(c2c2nnc(SCC(=O)NCc4ccco4)n12)CCCC3
active: [5] 78% | [13] 16.9%
inactive: all other assays above

CC(=O)Oc1ccc(/C=C(\NC(=O)c2ccco2)C(=O)NCc2ccccc2)cc1
active: [5] 82% | [13] 44.5%
inactive: all other assays above

Cc1ccc(NC(=O)CNc2ccccc2CN(C)C2CCCCC2)cc1
active: [5] 76% | [13] 33.5%
inactive: all other assays above

NC(=O)c1nsc(C(=O)N(Cc2ccco2)C(C(=O)NCC2CCCO2)c2ccc(F)cc2)c1N (stereo not given)
active: [5] 76%
inactive: all other assays above

CCOC(=O)C1(CCOc2ccccc2)CCN(Cc2cccs2)CC1
active: [5] 80%
inactive: all other assays above

O=C(Nc1ccc(Oc2ccccc2)nc1)C1CCN(Cc2ccccc2)CC1
active: [5] 74% | [13] 32.6%
inactive: all other assays above

O=C(CCN1CCc2ccccc2C(O)(c2ccccc2)C1)c1ccc2c(c1)OCCO2 (stereo not given)
active: [13] 39.2%
inactive: all other assays above

COc1ccccc1N1CCN(CCCNC(=O)Nc2ccccc2)CC1
active: [5] 95% | [6] 61% | [13] 22.6%
inactive: all other assays above

COc1nc(N=C(N)N)nc2ccc(C)cc12
active: [5] 96% | [9] 46.5% | [13] 21.1%
inactive: all other assays above

Cc1cccc(C)c1N1CCc2cn[nH]c21
active: [5] 84% | [13] 31.5%
inactive: all other assays above

Brc1cc2c(cc1COc1ccc(-c3nn[nH]n3)cc1)OCO2
active: [5] 89% | [13] 35.1%
inactive: all other assays above

Cc1nc(Cl)nc(N(C)c2ccccc2)c1[N+](=O)[O-]
active: [5] 97% | [6] 49% | [13] 43.6%
inactive: all other assays above
